A number with no mark means an inactive call. Inconclusive results are not listed. Activity calls are given as the source filed them. Unless noted, calls come from the whole dose curve; as a rule, active = well fitted curve in the direction sought with a large enough effect in the repeat runs; inconclusive = weak or mixed curves; inactive = no such curve, though single readings can be large; an effect the other way counts as inactive or inconclusive.

Results on six molecules are retold here after PubChem BioAssay (Tox21).

The nature of test [1]: qHTS assay to identify small molecule agonists of the androgen receptor (AR) signaling pathway in the presence of an antagonist - cell viability counter screen (AID 1259379).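 For activity change, negative = cytotoxicity: MDA-kb2 human breast cancer cells carrying an MMTV luciferase reporter; series mostly up to about 92 µM.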 Note: nearly all actives have a fitted effect of over 25% in size. Note: potency is the fitted concentration of half-maximal effect. An outline of the steps: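 Fluorescence from CellTiter-Fluor, added after 15 hr and read 1 hr later, gave cell viability. Cells were MDA-kb2 exposed to compounds (15 concentrations) in the presence of 3.0uM nilutamide at 37C, 0% CO2.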
In general terms: Quantitative high-throughput screening tests each substance at several concentrations.

A short description of test [2]: qHTS assay to identify small molecule agonists of the estrogen receptor beta (ER-beta) signaling pathway - cell viability counter screen (AID 1259380). Note: nearly all actives have a fitted effect of over 30% in size. Note: potency is the fitted concentration of half-maximal effect. An outline of the steps: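 Same-well viability counter screen. Cells: ER-beta-UAS-bla HEK293T, plated 6 hr before compound, in 2% charcoal-stripped FBS. Compound exposure 16 hr, 37C; viability by CellTiter-Glo luminescence after 30 min at room temperature.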

Test [3] can be described thus: qHTS assay to identify small molecule antagonists of the estrogen receptor beta (ER-beta) signaling pathway - cell viability counter screen (AID 1259382).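 For activity change, negative = cytotoxicity: HEK293T cells carrying ER-beta-UAS-bla reporter stimulated with estradiol; series mostly up to about 92 µM.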 Note: nearly all actives have a fitted effect of over 55% in size. Note: potency is the fitted concentration of half-maximal effect. In a few lines:
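Following a 6 hr plating period, HEK293T cells carrying a UAS-driven beta-lactamase reporter under ER-beta control received compounds and 1nM E2 (final). After 16 hr at 37C and 2 hr substrate loading, CellTiter-Glo luminescence indicated viability.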

Test [4] addresses Estrogen receptor (Homo sapiens) (UniProt P03372). In words: qHTS assay to identify small molecule agonists of the estrogen receptor alpha (ER-alpha) signaling pathway in the presence of an antagonist (AID 1259383; calls by dose curve; note: top concentration of the series differs between compounds; nearly all actives have a fitted effect of over 15% in size). An outline of the steps: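 Cells are hormone-deprived for 5 days (charcoal-stripped FBS, no phenol red), plated for 24hr, spiked with 10.0nM ICI-182,780, then dosed at 15 concentrations. After 22hr at 37C, ONE-Glo luminescence reports ERE-luciferase activity.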

A short description of test [5]: qHTS assay to identify small molecule agonists or antagonists of the thyroid stimulating hormone receptor (TSHR) signaling pathway - wild type cell line counter screen (AID 1259384; calls by dose curve). An outline of the steps:
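Wild-type HEK293 cells were plated 18 h at 37 C/5% CO2, pin-dosed with compound plus Ro20-1724 medium, held 30 min at room temperature, then given cAMP-d2 and anti-cAMP-cryptate; fluorescence was read after 1 h. Fifteen concentrations, triplicate.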

For test [6], the target named is Thyrotropin receptor (Homo sapiens) (UniProt P16473). The test is described as follows: qHTS assay to identify small molecule antagonists of the thyroid stimulating hormone receptor (TSHR) signaling pathway (AID 1259385; calls by dose curve; note: nearly all actives have a fitted effect of over 20% in size; note: potency is the fitted concentration of half-maximal effect). An outline of the steps: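 TSHR-HEK293 cells were plated and held 18 h at 37C/5% CO2, then given compound plus Ro20-1724 and stimulated with TSH at 1.5 ng/mL final. After 30 min at room temperature, cAMP was detected with cAMP-d2/anti-cAMP-cryptate (1 h) by fluorescence.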
Chain of Thyrotropin receptor (Homo sapiens) (P16473 whole entry, looked up): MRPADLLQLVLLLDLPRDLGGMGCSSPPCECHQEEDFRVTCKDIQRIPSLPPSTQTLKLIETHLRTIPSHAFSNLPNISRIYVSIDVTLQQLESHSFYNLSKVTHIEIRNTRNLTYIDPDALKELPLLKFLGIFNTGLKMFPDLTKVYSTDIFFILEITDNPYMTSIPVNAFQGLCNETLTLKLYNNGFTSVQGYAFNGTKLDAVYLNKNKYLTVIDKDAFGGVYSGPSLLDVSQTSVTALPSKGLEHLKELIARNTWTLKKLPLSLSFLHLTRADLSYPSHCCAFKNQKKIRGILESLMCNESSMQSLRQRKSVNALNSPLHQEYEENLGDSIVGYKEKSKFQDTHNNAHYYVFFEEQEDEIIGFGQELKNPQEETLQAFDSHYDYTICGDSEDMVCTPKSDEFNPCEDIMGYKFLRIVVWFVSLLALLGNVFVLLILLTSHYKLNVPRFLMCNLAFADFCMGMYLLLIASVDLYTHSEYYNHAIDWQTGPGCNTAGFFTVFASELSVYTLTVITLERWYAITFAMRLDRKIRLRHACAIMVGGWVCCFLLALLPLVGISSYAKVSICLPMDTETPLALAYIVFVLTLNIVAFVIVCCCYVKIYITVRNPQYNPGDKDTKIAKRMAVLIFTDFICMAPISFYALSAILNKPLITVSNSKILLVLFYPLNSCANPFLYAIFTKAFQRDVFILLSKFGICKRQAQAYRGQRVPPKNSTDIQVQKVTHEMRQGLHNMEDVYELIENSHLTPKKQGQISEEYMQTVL

The nature of test [7]: qHTS assay to identify small molecule agonists of the estrogen receptor alpha (ER-alpha) signaling pathway in the presence of an antagonist - cell viability counter screen (AID 1259386). For activity change, negative = cytotoxicity: series mostly up to about 92 µM.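 Note: cells exposed to compounds for 22 h at 37 °C before the viability read; nearly all actives have a fitted effect of over 30% in size.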 Note: potency is the fitted concentration of half-maximal effect. An outline of the steps:
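Cells are starved of estrogens for 5 days in charcoal-stripped serum, seeded for 24hr and co-treated with ICI-182,780 (10.0nM final) and test compounds. After 22hr at 37C, viability is read as CellTiter-Fluor fluorescence.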

In test [8] the target is Progesterone receptor (Homo sapiens) (UniProt P06401). In words: qHTS assay to identify small molecule agonists of the progesterone receptor (PR) signaling pathway (AID 1346784; calls by dose curve; note: nearly all actives have a fitted effect of over 30% in size). An outline of the steps: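 Beta-lactamase reporter read-out: after 16 hr compound treatment at 37C and a further 2 hr at room temperature with LiveBLAzer B/G FRET substrate, fluorescence was measured in PR-UAS-bla HEK 293T cells grown in 2% charcoal-stripped serum.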
Chain of Progesterone receptor (Homo sapiens) (P06401 whole entry, looked up): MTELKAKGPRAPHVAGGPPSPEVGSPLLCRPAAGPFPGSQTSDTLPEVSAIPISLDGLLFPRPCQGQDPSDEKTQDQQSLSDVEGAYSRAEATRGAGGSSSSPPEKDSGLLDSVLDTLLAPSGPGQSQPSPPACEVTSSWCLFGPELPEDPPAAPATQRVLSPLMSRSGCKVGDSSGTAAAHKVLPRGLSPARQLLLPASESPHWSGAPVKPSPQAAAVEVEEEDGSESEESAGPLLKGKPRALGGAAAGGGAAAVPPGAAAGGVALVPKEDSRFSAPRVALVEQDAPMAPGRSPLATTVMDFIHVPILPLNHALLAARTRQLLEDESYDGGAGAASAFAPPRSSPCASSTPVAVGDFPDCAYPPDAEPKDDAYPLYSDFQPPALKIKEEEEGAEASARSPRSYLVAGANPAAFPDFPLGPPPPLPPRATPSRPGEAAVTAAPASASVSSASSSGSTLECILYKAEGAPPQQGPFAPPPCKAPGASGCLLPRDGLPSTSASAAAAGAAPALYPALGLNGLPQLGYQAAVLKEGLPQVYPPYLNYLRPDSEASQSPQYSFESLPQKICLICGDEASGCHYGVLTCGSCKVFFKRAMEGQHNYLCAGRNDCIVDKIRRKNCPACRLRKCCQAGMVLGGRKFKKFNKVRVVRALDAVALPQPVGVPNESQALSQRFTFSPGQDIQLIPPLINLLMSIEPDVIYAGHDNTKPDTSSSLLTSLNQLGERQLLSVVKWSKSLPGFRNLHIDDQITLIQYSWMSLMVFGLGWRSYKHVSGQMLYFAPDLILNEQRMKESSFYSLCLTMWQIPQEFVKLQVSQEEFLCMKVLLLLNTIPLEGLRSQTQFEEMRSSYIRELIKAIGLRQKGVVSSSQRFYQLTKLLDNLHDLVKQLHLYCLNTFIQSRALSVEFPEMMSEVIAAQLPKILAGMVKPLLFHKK

For test [9] the target is unchanged. In words: qHTS assay to identify small molecule antagonists of the progesterone receptor (PR) signaling pathway (AID 1346795; active = well fitted inhibition curve with a large enough effect in the signal ratio in the repeat runs, not every such curve was filed as active; the % refers to the signal ratio; note: potency is the fitted concentration of half-maximal effect). An outline of the steps:
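Read-out is fluorescence from the LiveBLAzer B/G FRET substrate, cleaved by a UAS-controlled beta-lactamase in PR-UAS-bla HEK293T cells after 16 hr exposure to compound plus 1 nM promegestone (final), followed by 2 hr at room temperature.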

Test [10] is described as follows: qHTS assay to identify small molecule antagonists of the progesterone receptor (PR) signaling pathway - cell viability counter screen (AID 1346798). For activity change, negative = cytotoxicity: series mostly up to about 92 µM. Note: nearly all actives have a fitted effect of over 50% in size. Note: potency is the fitted concentration of half-maximal effect. An outline of the steps: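 HEK293T PR-UAS-bla, 2% charcoal-stripped FBS; 4 hr pre-plate; cpd + R5020, 16 h 37C; LiveBLAzer read first; then CellTiter-Glo 30 min RT, luminescence.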
The nature of test [11]: qHTS assay to identify small molecule agonists of the progesterone receptor (PR) signaling pathway - cell viability counter screen (AID 1346799; calls by dose curve; note: nearly all actives have a fitted effect of over 45% in size; note: potency is the fitted concentration of half-maximal effect). In a few lines: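 Luminescence from CellTiter-Glo, added after the beta-lactamase FRET read in the same wells, gave cytotoxicity in PR-UAS-bla HEK293T cells treated with compounds for 16 hr at 37C.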
Test [12] is described as follows: qHTS assay to identify small molecule antagonists of the TGF-beta/Smad signaling pathway - cell viability counter screen (AID 1346824). Note: nearly all actives have a fitted effect of over 50% in size. Note: potency is the fitted concentration of half-maximal effect. In a few lines:
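SBE-bla HEK 293T cells were plated overnight at 37 C, then given compounds in DMSO plus TGF-beta1 (added as 0.25 ng/mL solution) for 5 hr. After the bla read, CellTiter-Glo was added to the same wells and luminescence read after 30 min at room temperature.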

The nature of test [13]: qHTS assay to identify small molecule agonists of the TGF-beta/Smad signaling pathway - cell viability counter screen (AID 1346829). For activity change, negative = cytotoxicity: top concentration of the series differs between compounds. Note: nearly all actives have a fitted effect of over 45% in size. Note: potency is the fitted concentration of half-maximal effect. In a few lines: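 HEK 293T SBE-bla line, 5 hr compound exposure at 37 C, multiplexed CellTiter-Glo viability read by luminescence.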
Test [14] is described as follows: qHTS assay to identify small molecule agonists of the TGF-beta/Smad signaling pathway (AID 1346859; active = well fitted activation curve with a large enough effect in the signal ratio in the repeat runs, not every such curve was filed as active; the % refers to the signal ratio; note: series mostly up to about 77 µM). An outline of the steps: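 SBE-bla HEK 293T, 4,000 cells/well, plated o/n; cpd in DMSO, 5 hr, 37 C/5% CO2; B/G FRET substrate 2 hr RT; ex 405, em 460/530 nm.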
For test [15], the target named is Thyrotropin-releasing hormone receptor (Homo sapiens) (UniProt P34981). In words: qHTS assay to identify small molecule antagonists of the thyrotropin-releasing hormone receptor (TRHR) signaling pathway (AID 1346877; active = well fitted inhibition curve with a large enough effect in the repeat runs, not every such curve was filed as active; note: potency is the fitted concentration of half-maximal effect). In a few lines: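 Cells (TRHR-HEK293) are plated and kept 18 h at 37 °C/5% CO2. A calcium-sensitive dye is added for 2 h, compound follows for 5 min at room temperature, and TRH is then given at 1 nM final.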
Chain of Thyrotropin-releasing hormone receptor (Homo sapiens) (P34981 whole entry, looked up): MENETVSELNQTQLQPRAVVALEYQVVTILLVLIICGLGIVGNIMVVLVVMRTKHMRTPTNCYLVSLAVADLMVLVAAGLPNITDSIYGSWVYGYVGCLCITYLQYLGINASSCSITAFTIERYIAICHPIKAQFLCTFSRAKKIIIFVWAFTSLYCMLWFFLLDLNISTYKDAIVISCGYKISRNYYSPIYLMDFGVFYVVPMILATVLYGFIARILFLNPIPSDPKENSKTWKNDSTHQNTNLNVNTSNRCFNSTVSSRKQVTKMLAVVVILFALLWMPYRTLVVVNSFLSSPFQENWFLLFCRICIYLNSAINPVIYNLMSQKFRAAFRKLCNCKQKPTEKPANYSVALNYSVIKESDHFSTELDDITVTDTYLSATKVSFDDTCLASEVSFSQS

The target is the same in test [16]. In words: qHTS assay to identify small molecule agonists of the thyrotropin-releasing hormone receptor (TRHR) signaling pathway (AID 1346891; calls by dose curve; note: potency is the fitted concentration of half-maximal effect; for activation: series mostly up to about 58 µM). An outline of the steps:
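Intracellular calcium rise, read as fluorescence every second for 3 min, served as the agonist signal in dye-loaded HEK293 cells expressing TRHR; each compound ran at 15 concentrations in triplicate.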

Test [17] in a line: Human pregnane X receptor (PXR) small molecule agonists, qHTS cell viability counter screen (AID 1346977). Note: nearly all actives have a fitted effect of over 50% in size. Note: potency is the fitted concentration of half-maximal effect. In a few lines:
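PXR-Luc HepG2, 2,000 cells/well, 5% charcoal-stripped FBS; 5hr settle; cpd 24hr, 37C/5% CO2; CellTiter-Fluor at 23hr, read 1hr later (fluorescence).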

A short description of test [18]: Caspase-3/7 induction in HepG2 cells by small molecules, qHTS assay (AID 1346978). Note: nearly all actives have a fitted effect of over 15% in size. In a few lines: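 Wild-type HepG2 cells (2,000/well) were settled 5 h at 37 C, 5% CO2, then exposed to compounds in DMSO for 17 h. Caspase-3/7 activity was read by luminescence 30 min after adding Caspase-Glo 3/7 reagent at room temperature.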
The target in test [19] is Androgen receptor (Homo sapiens) (UniProt P10275). In words: qHTS assay to identify small molecule agonists of the androgen receptor (AR) signaling pathway in the presence of an antagonist (AID 1259381; calls by dose curve; note: nearly all actives have a fitted effect of over 15% in size). An outline of the steps: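 Cells are MDA-kb2 (human breast carcinoma, MMTV-luc, AR/GR responsive). Nilutamide is present at 3.0uM final throughout; compounds are added at 15 concentrations and incubated 16hr at 37C before ONE-Glo luminescence detection.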
Chain of Androgen receptor (Homo sapiens) (P10275 whole entry, looked up): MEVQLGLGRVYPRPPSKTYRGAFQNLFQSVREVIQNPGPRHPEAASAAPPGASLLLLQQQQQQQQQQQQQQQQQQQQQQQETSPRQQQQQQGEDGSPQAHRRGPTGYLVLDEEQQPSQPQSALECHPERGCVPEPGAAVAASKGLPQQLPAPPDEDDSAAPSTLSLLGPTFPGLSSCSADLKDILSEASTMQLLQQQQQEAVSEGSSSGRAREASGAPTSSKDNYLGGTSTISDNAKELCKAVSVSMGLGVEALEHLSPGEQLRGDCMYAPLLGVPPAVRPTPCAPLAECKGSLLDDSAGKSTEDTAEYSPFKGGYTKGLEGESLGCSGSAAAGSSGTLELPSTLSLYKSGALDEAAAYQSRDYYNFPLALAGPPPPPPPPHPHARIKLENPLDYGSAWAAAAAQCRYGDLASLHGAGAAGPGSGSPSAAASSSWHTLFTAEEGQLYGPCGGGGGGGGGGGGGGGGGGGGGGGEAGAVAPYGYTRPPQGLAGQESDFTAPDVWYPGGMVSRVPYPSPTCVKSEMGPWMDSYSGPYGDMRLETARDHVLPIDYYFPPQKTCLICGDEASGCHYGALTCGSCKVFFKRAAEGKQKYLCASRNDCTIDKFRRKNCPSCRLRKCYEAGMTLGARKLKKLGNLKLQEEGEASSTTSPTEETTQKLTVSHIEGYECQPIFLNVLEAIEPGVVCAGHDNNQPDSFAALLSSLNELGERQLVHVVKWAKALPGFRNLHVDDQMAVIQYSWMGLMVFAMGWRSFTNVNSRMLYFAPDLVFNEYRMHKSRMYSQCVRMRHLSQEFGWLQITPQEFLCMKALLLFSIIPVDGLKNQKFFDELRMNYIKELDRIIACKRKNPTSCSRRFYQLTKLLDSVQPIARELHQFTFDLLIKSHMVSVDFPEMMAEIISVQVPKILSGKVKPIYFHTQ
% is set by controls: 0 for no effect and ±100 for the full control effect.

Chain of Estrogen receptor (Homo sapiens) (P03372 whole entry, looked up): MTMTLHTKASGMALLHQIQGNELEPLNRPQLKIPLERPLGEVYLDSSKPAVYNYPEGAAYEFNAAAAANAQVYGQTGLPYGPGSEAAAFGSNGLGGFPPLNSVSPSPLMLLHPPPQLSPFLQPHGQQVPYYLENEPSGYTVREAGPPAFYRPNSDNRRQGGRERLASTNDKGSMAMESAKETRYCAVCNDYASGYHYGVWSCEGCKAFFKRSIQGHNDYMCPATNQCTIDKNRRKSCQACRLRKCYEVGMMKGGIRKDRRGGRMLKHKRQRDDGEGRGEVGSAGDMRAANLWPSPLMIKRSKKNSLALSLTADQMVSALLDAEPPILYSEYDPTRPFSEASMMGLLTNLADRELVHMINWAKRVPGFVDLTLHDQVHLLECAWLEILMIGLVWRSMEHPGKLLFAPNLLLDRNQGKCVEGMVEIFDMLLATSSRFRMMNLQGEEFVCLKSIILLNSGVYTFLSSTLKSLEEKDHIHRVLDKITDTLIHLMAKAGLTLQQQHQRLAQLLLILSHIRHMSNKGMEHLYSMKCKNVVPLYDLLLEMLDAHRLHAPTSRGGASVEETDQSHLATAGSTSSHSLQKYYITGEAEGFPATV

On to `CC(C)OS(C)(=O)=O`, for which the Potency result in test [1], in [2], in test [3], in [4], in [6] and in [7] was “inactive” throughout. In addition, the Potency result in test [8], in test [9], in test [10], in [11], in test [12] and in test [13] was “inactive” throughout. The Potency entry in test [15], in [16], in test [17] and in test [18] was “inactive” throughout. In addition, the outcome in test [5] and in [14] was inactive.
In the case of `C[C@H]1CC[C@@H]2[C@@H](C)[C@H]3[C@H](C[C@H]4[C@@H]5CC=C6CC(O[C@@H]7O[C@H](CO)[C@H](O)[C@H](O[C@@H]8O[C@H](CO)[C@@H](O)[C@H](O)[C@H]8O)[C@H]7O[C@H]7O[C@@H](C)[C@H](O)[C@@H](O)[C@H]7O)CC[C@]6(C)[C@H]5CC[C@]34C)N2C1` (some centres not stated), the Potency in test [1] was 22.4 µM (active); in [2], 15.8 µM (active); in [3] it was 25.1 µM (active); in test [6] it was 10 µM (active); in test [7] it was 28.2 µM (active); in test [10], 31.6 µM (active). In addition, the Potency in test [11] is 22.4 µM (active); in test [12], 12.7 µM (active); in test [13], 12.7 µM (active); in test [15] it was 7.82 µM (active); in test [16], 8.99 µM (active); in test [17] it was 11.2 µM (active). Besides, the Potency entry in test [4] and in test [18] was “inactive” each time.
For the molecule `Oc1ccc(I)cc1`, the Potency result in test [1], in test [2], in [3], in test [4], in [6] and in test [7] was “inactive” each time. Moreover, the Potency entry in test [8], in test [10], in test [11], in test [12], in test [13] and in [17] was “inactive” in each case. In addition, the Potency result in test [18] was “inactive”. In addition, the molecule was classed as inactive in [5] and in test [14]. Moreover, the Potency in [9] was 61.1 µM (active).
For `Oc1cccc(-c2ccccc2)c1`, the Potency entry in test [1], in test [2], in [3], in test [4], in [6] and in test [7] was “inactive” throughout. In addition, the Potency entry in test [8], in test [10], in test [12], in [13], in test [17] and in [18] was “inactive” in each case. The outcome in test [5] and in test [14] was inactive. Moreover, the Potency in test [9] is 30.6 µM (active).
Turning to `CC(C)(C)OO`, the Potency entry in [1], in test [2], in test [19], in test [6], in test [7] and in test [8] was “inactive” each time. The Potency entry in [9], in [10], in test [11], in test [12], in test [13] and in [15] was “inactive” each time. Also, the Potency entry in test [16], in test [17] and in test [18] was “inactive” each time. The molecule was classed as inactive in test [14].
With `C[CH2][Hg][N]1C(=O)C2C(C1=O)C1(Cl)C(Cl)=C(Cl)C2(Cl)C1(Cl)Cl` (configuration not stated), the Potency in [1] is 13 µM (active); in test [2] it was 9.2 µM (active); in [6] it was 14.6 µM (active); in test [10] it was 14.6 µM (active). Moreover, in test [19], the activation was -7.84% [at 19 µM]. Moreover, the cAMP activity change in test [5] is 11% [at 18.9 µM]. Further, the activity change, negative = cytotoxicity in test [13] was 0.501% [at 15.8 µM]. Further, the caspase activation in test [18] is -9.39% [at 19 µM].
